CDC25B CDK2 inh: primary biochemical HTRF screen for blockers of M-phase inducer phosphatase 2 binding to CDK2/cyclin A; AID 1259370, 2018; P30305+P24941; z-score (test concentration not listed); 94,000 compounds, 0.72% hits; HTRF CDC25B-CDK2/CyclinA binding, anti-His/anti-Flag; active compounds read high; in the data active = z-score above about 3.2
TAR Tat displ: TAR RNA-Tat peptide displacers, HIV-1, primary screen, biochemical, FRET, FAM/TAMRA-labeled Tat; HIV-1 TAR RNA, Tat peptide displacement FRET; active compounds read high; z-score (test concentration not listed); 100,000 compounds, 0.6% hits; active = z-score of 3 or more in at least 2 runs
An asterisk follows results filed as active; x = not tested or not shown. This is a sample that favours compounds with a hit; in the whole collection about 0.93% have one here.

SMILES	CDC25B CDK2 inh	TAR Tat displ
Cc1nn(-c2nc3ccccc3[nH]2)c2c1C(c1ccc(C(=O)O)cc1)CC(=O)N2 (configuration not stated)	x	25.1*
CN(Cc1ccccc1)C(=O)CSc1nc(-c2ccc3c(c2)OCO3)nc2cc(=O)[nH]n12	x	26.1*
CCN(CC)c1ccc(C2C(C(=O)OCCOC(C)C)=C(C)NC3=C2C(=O)CCC3)cc1 (configuration not stated)	-1.35	1.75
CSc1ccccc1NC(=O)c1noc(C(C)C)c1[N+](=O)[O-]	-1.81	1.62
N#CCCSc1ccccc1N1C(=O)CSC1=S	-2.49	x
Cc1cc(C)cc(NC(=O)NCc2c(-n3cccc3)sc3c2CCCC3)c1	-0.2	0.31
O=C1NCCN1CCN1CCS(=O)(=O)CC1	-1.39	x
FC(F)(F)C(=C(N=C(Cl)SOCc1ccccc1)C(F)(F)C(F)(F)F)C(F)(F)F	3.15	x
COC(=O)c1sc2ccccc2c1S(=O)(=O)Nc1cccc(Cl)c1	x	-1.25
CC(=O)N1c2ccc(S(=O)(=O)N3CCCCC3)cc2CC1C(=O)NC(C)C (configuration not stated)	x	-1.03
CCOc1cc(/C=C2/SC(N3CC(C)OC(C)C3)=NC2=O)ccc1O (configuration not stated)	-3.59	x
O=C(CSc1nnc2ccccn12)Nc1ccc2c(c1)OCO2	-1.81	x
Cn1c(=O)n(Cc2ccccc2)c(=O)c2c1nc1n2CCN1c1ccc(F)cc1	x	1.6
COc1ccc(Nc2nc(-c3ccccn3)cs2)cc1	-1.76	1.61
Nc1c(C(=O)CCC(=O)O)oc2ccc(Br)cc12	-0.29	-0.7
Fc1ccc(NC(=S)Nc2cccc3c(NC(=S)Nc4ccc(F)cc4)cccc23)cc1	17.6*	x
CCOC(=O)N1CCN(c2cc(NC3CCCCC3)c3c4c(onc24)-c2ccccc2C3=O)CC1	-1.45	1.05
Cc1ccc(/C=c2/sc3n(c2=O)C(N)=C(C#N)C(c2ccc(C)o2)C=3C#N)o1 (configuration not stated)	6.59*	x
COc1ccc(C2CC(=O)N3CN(CCc4ccccc4)CSC3=C2C#N)cc1OC (configuration not stated)	-1.4	0.76
CNc1nc2[nH]c(=O)cc(O)c2s1	1.8	-1.51
O=c1cc2nc(-c3cccs3)nc(SCc3ccc(Br)cc3)n2[nH]1	x	27.3*
CCOC(=O)c1cnn(-c2ccccc2)c1NC(=O)CSc1nc2ccccc2s1	19.4*	x
CCN(CC)S(=O)(=O)c1ccc2c(c1)NC(=O)CC(C)S2 (configuration not stated)	x	1.79
COc1ccc2c(c1)Cc1sc(NC(=O)c3ccc(OC)c(Br)c3)nc1-2	19.4*	0.6
CN(C)CCCNC(=O)N1c2ccccc2Sc2ccccc21	-1.97	x
SMILES	CDC25B CDK2 inh	TAR Tat displ
CCCOc1ccc(C2c3c(oc4ccc(F)cc4c3=O)C(=O)N2c2nc(C)c(C)s2)cc1 (configuration not stated)	-1.62	2.02
COc1ccc(N2CSC3=C(C#N)C(c4ccc(Br)cc4)CC(=O)N3C2)cc1 (configuration not stated)	5.33*	-1.36
COc1cc(NC(=S)NNC(=O)c2ccc([N+](=O)[O-])cc2)c(OC)cc1Cl	0.12	x
Cc1ccc(S(=O)(=O)Nc2ccc(O)c3cccnc23)cc1	8.33*	0.05
Nc1ccc2nc(-c3ccc(Cl)cc3)[nH]c2c1	-1.99	5.14*
Oc1ccc(Cl)cc1Cc1cc(Cl)ccc1O	x	0.6
O=S(=O)(Nc1ccc(-c2ccno2)cc1)c1ccc2[nH]c3c(c2c1)CCCC3	x	-6.83
COc1ccc(-c2cc3nc(C)cc(NCc4cccnc4)n3n2)cc1OC	-2.08	5.06*
Cc1cc(C)n(CCc2nc3c4c(C)c(C)oc4ncn3n2)n1	x	0.39
Oc1cccc(Nc2nc(-c3cccnc3)cs2)c1	-1.45	2.75
COc1cnc(CSc2nnnn2C)cc1OCC(N)=O	x	2.58
COc1cc(C(=O)Nc2ccccc2SCCC#N)cc(OC)c1OC	0.31	x
CC(Oc1ccc(O)cc1)(P(=O)(O)O)P(=O)(O)O	x	26.3*
CN1CCN(C(=O)c2ccc3c(c2)NC(=O)C2CCCCN32)CC1 (configuration not stated)	x	-0.91
COc1cccc(N(Cc2ccc(C)cc2)C2=NC3CS(=O)(=O)CC3S2)c1 (configuration not stated)	-1.64	0.16
O=C(O)CSc1nc(-c2ccccc2)nc2c1oc1ccccc12	0.77	0.84
N#CC1=C2SCN(c3ccccc3)CN2C(=O)CC1c1ccc(Br)cc1 (configuration not stated)	3.95*	-4.1
CCOC(=O)c1c(NC(N)=O)sc2c1CC(C)(C)OC2	-1.68	0.4
CCOC(=O)c1ccc(N2CSC3=C(C#N)C(c4ccc(SC)cc4)CC(=O)N3C2)cc1 (configuration not stated)	5.1*	-2.3
Cc1cc(C)n(OC(=O)c2c(-c3c(Cl)cccc3Cl)noc2C)c(=O)c1C#N	-0.57	x
O=C(CCc1nnc2ccc(NCCCN3CCCC3=O)nn12)Nc1ccccc1F	x	2.27
COc1ccccc1CCN1COc2ccc3c(oc(=O)c4ccccc43)c2C1	-0.16	0.92
Oc1ccccc1CNc1nc2ccccc2n1CCN1CCOCC1	-0.63	-0.51
C/C(Cn1c(=O)oc2ccccc21)=N\OC(=O)Nc1ccccc1	-1.18	x
Cc1c(C(=O)O)sc2ncnc(Nc3ccc4c(c3)OCCO4)c12	x	25*
SMILES	CDC25B CDK2 inh	TAR Tat displ
CCCN1CCN(c2cc(NCC)c3c4c(onc24)-c2ccccc2C3=O)CC1	-1.8	-0.63
CCc1c(C)nc2nc(-c3ccco3)[nH]n2c1=O	-0.34	-0.83
CNC(=O)c1cc(=O)n(CC(=O)Nc2sc3c(c2C(=O)OC)CCC3)c2ccccc12	x	8.29*
O=C(CSc1nnnn1-c1ccccc1)Nc1ncc2c(n1)CC(c1ccco1)CC2=O (configuration not stated)	15.3*	-4.73
CN(Cc1ccccc1)c1nnc(NC(=O)NCc2ccccc2)s1	-1.3	7.97*
O=C(CSc1nc2ccccc2s1)Nc1ncc(Br)s1	-2.22	-0.61
O=C1CC(C(=O)Nc2ccc3c(c2)OCO3)n2ncnc2N1 (configuration not stated)	0.99	-2.09
Cc1ccc(-c2nc3ccc(N)cc3[nH]2)cc1	-1.96	-7.56
O=C(O)CCSc1cccc2cccc(C(=O)O)c12	10.9*	x
COc1cccc(C2CC(=O)N3CN(Cc4ccccc4)CSC3=C2C#N)c1 (configuration not stated)	5.25*	-0.29
Cc1ccccc1N1CSC2=C(C#N)C(c3ccccc3)CC(=O)N2C1 (configuration not stated)	5.36*	-1.57
Cc1cccn2c(=O)c3cc(C(=O)NCCCN4CCOCC4)n(C)c3nc12	-1.1	x
Cc1cc(NCc2ccc3c(c2)OCO3)n2nc(-c3ccco3)nc2n1	x	-1.27
O=C(Nc1ccc2oc(-c3cccc(F)c3)nc2c1)c1ccc([N+](=O)[O-])o1	2.52	22.3*
Cn1c2c(c(=O)[nH]c1=O)C(c1ccccc1)C1=C(N2)c2ccccc2C1=O (configuration not stated)	-2.62	-17.6
Cc1c(-c2nc(-c3ccc4c(c3)OCO4)no2)nnn1-c1ccccc1	x	0.23

Source: PubChem
